Rows were chosen to be rich in hits. Some 0.79% of all compounds tested hit in one or more screens of this group.
RE007 growth inh: qHTS Assay for Inhibitors of the HIV-1 protein Vpr; S. pombe RE007 Vpr strain, BacTiter-Glo ATP luminescence, 24 h; Potency, µM (titrated, usually from 92.2 µM), inactives show at the highest dose activity change, negative = less growth, hits mostly inhibitors; hit rate 0.21% among 360,000; AID 651644, 2012; active means well fitted falling curve with a large enough effect; inconclusive means small, poorly fitted or top-dose-only effect; inactive means no such curve, though single readings can be large or run the other way; further: nearly all actives have a fitted effect of over 50% in size
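Fission yeast RE007 carrying one integrated HIV-1 vpr copy, seeded at OD 0.01 in PMG+AL medium with 23 nL pinned compound. Grown 24 h at 30 degrees; viability read by BacTiter-Glo luminescence after 5 min.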
AMA1 RON2 block: qHTS for Inhibitors of AMA1-RON; Towards Development of Antimalarial Drug Lead: Primary Screen; Potency, µM (top dose mostly 58.2 µM), for the others: at the top dose activity change, negative = inhibition, most hits filed as inhibitors; Plasmodium falciparum AMA1 (3D7) - RON2 peptide interaction; hit rate 0.2% among 360,000; AlphaScreen AMA1-biotinylated RON2 peptide binding; AID 720542, 2013;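 further: 0% = vehicle wells and -100% = peptide control; nearly all actives have a fitted effect of over 45% in size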
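AMA1 (3D7) with his tag at 25 nM final met compounds first, then biotinylated RON2 peptide at 25 nM; detection used donor plus acceptor beads, 10 µg/mL apiece, read by AlphaScreen after 30 min at room temperature.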
AmpC inh no detg: qHTS Inhibitors of AmpC Beta-Lactamase (assay without detergent). P00811. AmpC nitrocefin hydrolysis, absorbance 480 nm, 0.0001% Triton. Potency, µM (highest dose often 57.1 µM), for the others: at the top dose activity change, negative = inhibition, usual class: inhibitors. hit rate 0.52% among 330,000. AID 485341, 2010;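 further: plate controls were no compound for no effect and no enzyme for full effect; nearly all actives have a fitted effect of over 20% in size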
Target sequence (P00811 whole entry, looked up): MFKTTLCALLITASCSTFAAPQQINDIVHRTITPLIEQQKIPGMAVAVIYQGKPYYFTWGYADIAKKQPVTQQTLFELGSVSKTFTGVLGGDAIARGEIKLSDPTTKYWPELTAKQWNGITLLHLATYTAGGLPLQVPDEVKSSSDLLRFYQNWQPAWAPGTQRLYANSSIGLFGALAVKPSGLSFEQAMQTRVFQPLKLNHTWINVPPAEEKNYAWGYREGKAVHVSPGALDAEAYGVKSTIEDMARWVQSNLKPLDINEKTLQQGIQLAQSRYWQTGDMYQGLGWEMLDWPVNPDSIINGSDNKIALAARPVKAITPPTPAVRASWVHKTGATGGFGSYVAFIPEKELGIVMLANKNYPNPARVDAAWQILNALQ
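20 mM phosphate pH 7.0 + 0.01% (detergent screen) or 0.0001% Triton X-100; 5.3 nM AmpC reagent; cpd preinc 15 min RT; nitrocefin (800 uM stock) to start; A480 q20 s × 4 min; Activity was normalised to no-enzyme and no-compound control wells.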
AmpC detergent: qHTS Inhibitors of AmpC Beta-Lactamase (assay with detergent); P00811; AmpC hydrolysis of nitrocefin, absorbance 480 nm, 0.01% Triton; Potency, µM (doses to about 114 µM), for the others: top-dose activity change, negative = inhibition, hits mostly inhibitors; hit rate 0.041% among 370,000;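 further: 0% = no-compound wells and -100% = no-enzyme wells; nearly all actives have a fitted effect of over 25% in size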
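AmpC (5.3 nM in the dispensed reagent) in 20 mM phosphate pH 7.0 with 0.01% (detergent screen) or 0.0001% Triton X-100 was preincubated with compounds for 15 min at room temperature. Nitrocefin was then added from an 800 uM solution, and hydrolysis was followed at 480 nm.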
An asterisk follows results filed as active; ? = inconclusive; / = no result given; [ ] = another dose, or the depositor's remark. Unless noted, the call rests on the fitted dose curve; in most records, active means well fitted curve in the direction sought with a large enough effect; inconclusive means small, poorly fitted or top-dose-only effect, or another doubt; inactive means no such curve, though single readings can be large; an effect the other way counts as inactive or inconclusive. Unless noted, on the % scale 0 is the no-effect control and ±100 the full control effect; potency means the concentration at half of the fitted maximal effect.

SMILES	RE007 growth inh	AMA1 RON2 block	AmpC inh no detg	AmpC detergent
CC(C)c1cnc2c(c1SCC(=O)Nc1ccccc1C(F)(F)F)c(=O)n(C)c(=O)n2C	/	/	/	0%
COc1ccc(CN2CCCN(CC(=O)Nc3ccc(Br)cc3F)S2(=O)=O)cc1	/	/	/	0%
O=C(CSc1cccc[n+]1[O-])CSc1cccc[n+]1[O-]	7.9µM*	32%	-8%	-2%
Cc1cc(C)c2c(=O)n(CC(=O)Nc3cccc(F)c3)sc2n1	-16%	-6%	?	79µM*
O=C(N/N=C/c1ccc(Sc2ccccn2)o1)c1cc2ccccc2cc1O	-14%	55%	18µM*	1%
CCOC(=O)c1ccc(NC(=O)CC2C(=O)OCCN2CC)cc1 (configuration not stated)	5µM*	-17%	-24%	2%
Nc1nnc(SC2CC(=O)N(c3ccccc3)C2=O)s1 (configuration not stated)	28µM*	37%	-40%	?
COc1ccc(N2C(=O)CC(Sc3nnc(-c4ccccc4)o3)C2=O)cc1 (configuration not stated)	-14%[3.69 µM]	-3%	-10%	-9%
O=C(O)CN1C(=O)C=CC1=O	-4%	151%	/	/
COc1ccc(N2CCN(c3oc(COc4ccc(Cl)cc4Cl)nc3C#N)CC2)cc1	3%	25µM*	-19%	?
Cc1ccc(OCCn2c(C3CC(=O)N(Cc4ccccc4)C3)nc3ccccc32)cc1 (configuration not stated)	3%	-11%	45µM*	?
N#C/C(=C/c1ccc(N2CCCCC2)cc1)c1cccc(F)c1	2%	16µM*	-20%	?
Oc1cc2c(cc1CN1CCN(c3ccccc3)CC1)CCC2	5%	28%	-24%	-15%
COC(=O)C1=C(C)NC(C)=C(C(=O)OCC(C)C)C1c1ccccc1[N+](=O)[O-] (configuration not stated)	-29%	14µM*	/	/
CC(C)Cc1ccc(C(C)C(=O)Nc2ccccc2O)cc1 (configuration not stated)	9%	0%	4µM*	-5%
NC(=O)c1ccsc1NC(=O)COC(=O)COc1ccccc1[N+](=O)[O-]	0%	17%	-43%	56µM*
O=c1cc(-c2ccc(O)cc2)oc2c(-c3c(O)cc(O)c4c(=O)cc(-c5ccc(O)cc5)oc34)c(O)cc(O)c12	10%	-11%	-41%	/
Cc1oc(-c2cccc(Br)c2)nc1CSc1nc2ncccc2[nH]1	/	/	/	-4%
Cn1nc(-c2ccccc2F)c2cc(C(=O)NCCc3ccc(Cl)cc3)sc21	/	/	/	-1%
COc1ccc(-c2cccc(NS(=O)(=O)c3cc(C)ccc3OC)c2)nn1	/	/	/	0%
CC(C)c1ccc2oc(-c3ccc(N)cc3)nc2c1	40µM*	7%	16%	-10%
Cc1cc(O)c(C(=O)/C=C/c2ccccc2Br)c(=O)o1	-1%	55%	13µM*	-15%
Cc1ncc(CO)c(/C=N/NC(=O)c2cc(Br)ccc2O)c1O	1%	4µM*	-27%	-12%
COc1ccc(-c2n[nH]c(=S)n2Cc2ccccc2)cc1	-12%	61%	-35%	?
Cc1cc(C)cc(OCC(=O)Nc2ccc3c(c2)OCO3)c1	14%	10µM*	-14%	6%
SMILES	RE007 growth inh	AMA1 RON2 block	AmpC inh no detg	AmpC detergent
CC(C)(C)C1C/C(=C/c2ccccn2)C(=O)/C(=C/c2ccccn2)C1 (configuration not stated)	-11%	5%	-13%	?
CCN(CC)C(=O)c1ccc(NC(=O)Nc2ccccc2F)cc1	13µM*	-9%	-28%	-1%
CC(C)Cc1ccc(C(C)C(=O)Nc2nccs2)cc1 (configuration not stated)	-2%	-4%	-52%	4%
Cc1ccc(NC(=S)NCc2ccc(F)cc2)cc1	-1%	5%	/	/
CC(=O)c1ccc(NC(=O)CSc2nc(=O)n(Cc3ccccn3)c3c2CCC3)cc1	/	/	/	-1%
COc1ccc(C(=O)COC(=O)/C=C/c2ccccc2)cc1	-7%	11%	-9%	2%
CCSc1ncnc2c1oc1ccccc12	-19%	24%	-13%	?
Cc1ccccc1-c1noc(CSc2nc3ccccc3[nH]2)n1	/	/	/	-2%
COc1ccc(NC(=O)CSc2nc(-c3ccco3)cc(C(F)(F)F)n2)cc1	/	/	/	-6%
COCC(=O)n1nc(-c2ccccc2)nc1NCc1ccc(N(C)C)cc1	9%	22µM*	-6%	3%
COC(=O)c1c(-c2cccs2)csc1NC(=O)c1ccc(C(C)C)cc1	/	/	/	20%
Oc1ccc(/C=N/Nc2ccnc3cc(Cl)ccc23)cc1O	5%	2%	11µM*	-8%
Cc1ccc2oc(-c3cccc(N)c3)nc2c1	32µM*	-24%	14%	1%
COc1ccc(C(CCN2CCOCC2)c2c(OC)cc(OC)c3ccc(=O)oc23)cc1 (configuration not stated)	-12%	-3%	111%	/
CC(C)N1CCC2(CC1)N=C(c1ccc3c(c1)OCO3)CC(c1cc(Cl)ccc1O)N2 (configuration not stated)	?	-12%	18µM*	-5%
COc1ccc(OC)c(NC(=O)Cn2cc(C(=O)c3ccc(Cl)cc3)c(=O)c3cc(OC)ccc32)c1	/	/	/	3%
CN(C)c1ccc(NC(=O)Nc2cccc(Cl)c2)cc1	-4%	?	5µM*	?
Cc1nc(SCC(=O)NC2CC2)c2c(C)c(C)sc2n1	-7%	-4%	-6%	4%
NC(=O)c1ccc(N=Cc2ccc([N+](=O)[O-])s2)cc1	40µM*	0%	-14%	-13%
O=C1C(=C(O)c2ccccc2)C(=O)c2ccccc21	-24%	-5%	-29%	-12%
CCC(=O)Nc1ccc2nc(SCCOc3ccc(C)cc3)sc2c1	/	/	/	15%
CC(=O)c1ccc(NS(=O)(=O)c2cccc(S(=O)(=O)c3ccc(Cl)cc3)c2)cc1	/	/	/	-12%
O=C(Cc1cccs1)N/N=C\c1ccc([N+](=O)[O-])s1	-11%	0%	-40%	-11%
CCOc1ccc(N(CC)S(=O)(=O)N2CCCC(C(=O)Nc3cc(Cl)ccc3OC)C2)cc1 (configuration not stated)	/	/	/	17%
CCOc1ccc(NCc2nnc(SCc3ccccc3Cl)n2-c2ccccc2)cc1	-4%	27µM*	46%	4%
O=[N+]([O-])c1cc(Cl)ccc1Nc1ccccc1	12%	14µM*	-23%	0%
CCCCS(=O)(=O)/C=C\C=C/S(=O)(=O)CCCC	8.9µM*	4%	-16%	0%
CN(C)c1ccc(Sc2ccc3nc(N)nc(N)c3c2)cc1	-1%	10µM*	/	/
